Results as given in paper PMC4336329 (PLoS ONE, 2015).
About 14,000 (4.5%) of roughly 310,000 compounds showed an effect of 50% or more. The effect is printed as a negative number. The full list was thinned out, with strong results kept by preference.

target: human ether-à-go-go-related gene (hERG) potassium channel (human, UniProt Q12809); assay: primary screen, population patch clamp on CHO cells stably expressing hERG; higher = less effect of the substance
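Also: peak tail current of the secondary pulse compared with the same well before compound.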

Sequence of human ether-à-go-go-related gene (hERG) potassium channel (Q12809 whole entry, looked up): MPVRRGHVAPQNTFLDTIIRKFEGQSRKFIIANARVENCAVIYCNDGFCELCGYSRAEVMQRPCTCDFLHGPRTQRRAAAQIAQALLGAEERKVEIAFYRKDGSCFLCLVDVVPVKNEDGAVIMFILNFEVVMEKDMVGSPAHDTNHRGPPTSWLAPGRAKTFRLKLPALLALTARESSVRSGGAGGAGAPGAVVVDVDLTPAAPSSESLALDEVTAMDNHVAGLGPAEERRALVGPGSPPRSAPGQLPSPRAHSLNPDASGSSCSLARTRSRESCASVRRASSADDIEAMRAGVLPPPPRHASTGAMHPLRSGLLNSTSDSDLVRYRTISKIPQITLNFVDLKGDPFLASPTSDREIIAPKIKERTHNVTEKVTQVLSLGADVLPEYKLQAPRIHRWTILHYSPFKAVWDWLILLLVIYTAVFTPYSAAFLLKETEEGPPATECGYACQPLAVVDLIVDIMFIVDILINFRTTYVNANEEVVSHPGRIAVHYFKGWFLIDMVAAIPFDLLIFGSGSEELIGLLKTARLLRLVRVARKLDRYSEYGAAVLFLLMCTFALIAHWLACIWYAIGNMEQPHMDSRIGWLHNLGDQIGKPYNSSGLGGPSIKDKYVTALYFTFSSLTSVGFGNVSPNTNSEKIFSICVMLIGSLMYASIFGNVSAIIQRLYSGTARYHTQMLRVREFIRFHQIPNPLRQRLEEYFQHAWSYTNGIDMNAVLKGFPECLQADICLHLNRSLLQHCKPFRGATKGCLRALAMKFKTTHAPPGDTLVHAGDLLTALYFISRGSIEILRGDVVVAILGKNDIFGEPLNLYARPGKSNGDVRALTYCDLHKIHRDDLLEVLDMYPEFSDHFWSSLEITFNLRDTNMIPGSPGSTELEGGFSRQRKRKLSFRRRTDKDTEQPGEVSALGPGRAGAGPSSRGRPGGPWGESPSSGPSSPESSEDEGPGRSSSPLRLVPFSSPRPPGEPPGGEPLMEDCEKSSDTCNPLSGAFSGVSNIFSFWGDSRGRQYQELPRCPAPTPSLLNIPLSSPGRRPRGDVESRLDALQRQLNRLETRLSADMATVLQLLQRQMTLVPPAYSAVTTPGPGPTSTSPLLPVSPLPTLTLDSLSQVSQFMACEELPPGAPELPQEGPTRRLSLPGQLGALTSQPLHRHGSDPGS

Compound | hERG current change (%, negative = inhibition) at 10uM [%]
COc1ccc(/C=C(\NC(=O)c2ccc(C)cc2)C(=O)NCCCn2ccnc2)cc1 | -86.4
Cc1ccsc1C(=O)C1CCCN(Cc2cc(C(C)C)n[nH]2)C1 (stereo not shown) | -43.9
COc1ccc(OCC(=O)N/N=C(\C)CC(=O)Nc2cccc([N+](=O)[O-])c2)cc1 | -53.8
CCCn1c(SCC(=O)N2CCN(C(=O)c3ccco3)CC2)nc2ccccc2c1=O | -82.8
CN(CCN1CCOCC1)Cc1nc(-c2ccc(Cl)cc2)no1 | -28.1
O=C(c1ccco1)N1CCN(S(=O)(=O)c2ccc(Oc3ccccc3)cc2)CC1 | -31.5
O=S(=O)(Nc1ccc(OC(F)F)cc1)c1ccc(-c2ccon2)s1 | -15.3
Cc1ccc(COc2coc(CN3CCN(C(=O)c4ccco4)CC3)cc2=O)cc1 | -48.4
COC(=O)N[C@H](CC(C)=O)c1cccc(C(F)(F)F)c1 | 19.5
O=C(O)c1ccc(S(=O)(=O)N2CCC3(CC2)CC(=O)c2ccccc2O3)cc1 | 11.5
CCN(CC)CCNC(=O)CSc1c2c(nc3cc(Cl)ccc13)CCCC2 | -64.1
O=C(CCCCl)Nc1c2c(nn1-c1ccccc1)CSC2 | -0.0485
COc1ccc(NC(=O)CO/N=C2/CCCc3nonc32)c(OC)c1 | 11.1
CN(C)S(=O)(=O)c1ccc(NC(=O)CN2CCc3ccccc32)cc1 | 11.8
O=C(O)C(=O)O.c1ccc(COc2ccc(OCCCCN3CCCCC3)cc2)cc1 | -70.5
CCOC(=O)N1CCN(c2nnnn2-c2ccccc2)CC1 | -0.913
O=C(Nc1ccc(Cl)cc1)c1ccc(CN2CCc3ccccc3C2)cc1 | 13.7
Cc1ccc(NC(=O)c2cc(NC(=O)c3ccco3)ccc2N2CCCCC2)cc1 | 13
CCn1cc(CN(C)C(=O)/C=C/c2ccc([N+](=O)[O-])cc2)c(C)n1 | -59.4
Cl.OC(CNC1CCCC1)COc1c(F)cc(Br)cc1F (stereo not shown) | -27.3
COC(=O)CSc1nccc(C)n1 | 14.6
CC(/C=C/c1ccccc1)=N\NC(=O)c1ccc2c(c1)OCCO2 | 3.3

Compound | hERG current change (%, negative = inhibition) at 10uM [%]
COc1cc(C(=S)N2CCOCC2)ccc1OC(=O)c1cc(OC)c(OC)c(OC)c1 | 21.8
Cc1ccc(-c2cc(C(=O)Nc3ccccc3C)c3ccccc3n2)o1 | 9.38
Cc1nn(C)c(C)c1/C=C1/CC2C3CC=C4CC(O)CCC4(C)C3CCC2(C)C1=O (stereo not shown) | -8.03
CN(Cc1ccccc1)CC1CCCN(CCc2ccccc2F)C1 (stereo not shown) | -49.9
Cc1ccc(OC(=O)CCC(=O)Nc2ccc(C(N)=O)cc2)cc1 | 18.2
C=CCn1c(SCCN2CCOCC2)nc2c1c(=O)[nH]c(=O)n2C | 8.38
O=C(NCc1cccnc1)Nc1cccc(Cl)c1 | 15
OC(COC(c1ccccc1)c1ccccc1)CN1CCc2ccccc2C1 (stereo not shown) | -76.9
COc1cccc(/C=C/C(=O)NCCc2ccc(OC)c(OC)c2)c1 | -16.3
CCn1c(=O)cc(OCC(=O)NCc2ccco2)c2ccccc21 | 0.766
CSCCC(NC(=O)c1ccc(Cl)cc1Cl)C(=O)NCc1ccccn1 (stereo not shown) | -8.59
O=C(N/C(=C/c1cccc([N+](=O)[O-])c1)C(=O)N1CCCCC1)c1cccs1 | -7.23
CC(=NCCC1=CCCCC1)c1c(O)n(-c2ccccc2)c(=O)[nH]c1=O | 4.58
Cc1cc(C)c(C(=O)CN2C(=O)NC3(CCC(C)CC3)C2=O)cc1C (stereo not shown) | 11.1
CN(CC(=O)NCc1ccccc1)Cc1cccc(F)c1.O=C(O)C(=O)O | 9.59
CCNC(=O)c1c(NC(=O)c2cc(-c3cc(C)ccc3O)n[nH]2)sc2c1CCCC2 | 30.5
COC(=O)CSc1nnc(-c2cccs2)n1-c1ccc(Cl)cc1 | -60.4
CCN(CC(=O)Nc1ccc2c(c1)OCCO2)C(=O)/C=C/c1cccc(Br)c1 | -28.7
Cc1nc(N)nc(COc2ccccc2)n1 | 16.6
Cc1ccc(CNC(=O)C2CCCC2)cc1 | 8.93
COCCCNC(=O)c1ccc(-n2nc(C(F)(F)F)cc2-c2cccs2)cc1 | -30.6
CC(=O)Nc1ccc(S(=O)(=O)N2CCC(C(=O)NCCc3ccc(Cl)cc3)CC2)cc1 | 5.7

Compound | hERG current change (%, negative = inhibition) at 10uM [%]
O=C(CCN1C(=O)c2ccccc2C1=O)C1=NN[C@@H]2C(=O)N(c3ccc(F)cc3)C(=O)[C@H]12 | -5.4
COc1ccc(C(=O)CSc2nnc(CNc3ccc(C)cc3C)n2Cc2ccco2)cc1 | 6.88
COC(=O)C1C2c3ccccc3OC1(C)N=c1s/c(=C/c3cn(C)nc3C)c(=O)n12 (stereo not shown) | 11.2
COc1ccc(O)c(-c2cn[nH]c2-c2cccs2)c1 | 7.6
c1cn(-c2ccc(-c3ccnc4ncnn34)cc2)cn1 | -27.2
O=C(NCc1cccs1)C1CCN(S(=O)(=O)c2cccc3nsnc23)CC1 | -13.1
CCOC(=O)c1cnc(-n2nc(C)cc2C)nc1NCc1ccccc1 | -34.7
COCCCN1CCN(C2Cc3ccccc3Sc3ccc(Cl)cc32)CC1.O=C(O)/C=C\C(=O)O (stereo not shown) | -73.5
CCC(C)CCN1C(Nc2ccccc2)=NC[C@@H]1Cc1ccccc1 (stereo partly shown) | -59.6
CC1(c2ccccc2)NC(=O)N(CC(=O)Nc2ccc(N3CCOCC3)cc2N2CCOCC2)C1=O (stereo not shown) | 6.74
Cc1cccc(N2CCN(C(=O)c3cccc(N4C(=O)C5CC=CC(C)C5C4=O)c3)CC2)c1C (stereo not shown) | -12.5
COc1cccc(NC(=O)CN(C)C(=O)c2ccc(NC3CC3)c([N+](=O)[O-])c2)c1 | -73.4
Cc1cc(N2C(=O)C(O)=C(C(=O)c3ccco3)C2c2ccc(Cl)cc2)no1 (stereo not shown) | -6.77
COc1cccc(-c2nn(-c3ccc(C)cc3)cc2C(=O)N2CCc3cc(OC)c(OC)cc3C2)c1 | -31.7
NC(=O)c1nsc(C(=O)N(c2ccc3c(c2)OCO3)C(C(=O)NCC2CCCO2)c2ccc(F)cc2)c1N (stereo not shown) | -8.25
O=C(c1cccc(S(=O)(=O)N2CCCCC2)c1)N1CCCCC1 | 5.7
Cc1ccc2c(c1)N(CCCC(=O)Nc1cccc(C(F)(F)F)c1)C(=O)CO2 | 12.9
CCCNC(=O)c1ccc(N2CCC3(CC2)CC(c2ccccc2)=NO3)c(NC(=O)c2cccc(OC)c2)c1 | -68.6
CCCCN1C(=O)/C(=C2/Sc3ccc(OC)cc3N2CC)SC1=S | 25.5
COc1ccc(-n2c(SCC(=O)Nc3cccc(C(=O)O)c3)nnc2-c2ccco2)cc1 | 17.7
CCCCc1c(C)nc2ccccc2c1SCCC#N | -50.6
CCOC(=O)N1CCN(C(=O)CSc2nnc(COc3ccccc3)o2)CC1 | -11

Compound | hERG current change (%, negative = inhibition) at 10uM [%]
O=C(c1cccc(Cl)c1)C1CCCN(Cc2ccc(N3CCNC3=O)cc2)C1 (stereo not shown) | -43.7
COc1ccc(-n2nnnc2/C=C\Nc2ccc(C)cc2)cc1 | 16
CCOC(=O)Cc1cc(=O)n(-c2nc3ccccc3s2)[nH]1 | 5.12
COc1ccc(/C=C/C(=O)c2ccc(Cl)s2)cc1O | 1.69
CCC(C)C(NC(=O)c1ccccc1NC(=O)c1ccc(OC)cc1)C(=O)NCCCn1ccnc1 (stereo not shown) | -1.96
CCOCCCNC(=S)N1CCCN(c2nc3cc(C)cc(C)c3cc2C#N)CC1 | -55.6
CCCOc1ccc(N2C(=O)CC(NCc3ccc(S(N)(=O)=O)cc3)C2=O)cc1 (stereo not shown) | 4.38
COc1cc(OC)c(C2=NOC(C(=O)Nc3ccc4c(c3)OCO4)C2)cc1Cl (stereo not shown) | 10.7
CC(C)CN(CCCNC(=O)CN1C(=O)COc2ccc(S(=O)(=O)N3CCCCCC3)cc21)CC(C)C | -52
C/C(CC(=O)Nc1ccc2c(c1)OCCO2)=N\NC(=O)c1ccc([N+](=O)[O-])cc1Cl | -5.37
CCn1cc(C(=O)N2CCN(c3ccc(F)cc3)CC2)c2cc(OC)c(OC)cc2c1=O | -69.5
COc1ccc2oc(=O)c(C(=O)N3CCN(C(=O)c4ccco4)CC3)cc2c1 | -12.9
CNC(=O)/C=C/c1cccc(C(F)(F)F)c1 | 4.99
COC(=O)c1ccc(NC(=O)CSc2nc(=O)cc(N)n2-c2ccccc2)cc1 | 12.8
O=[N+]([O-])CC(=Nc1ccc(Cl)cc1)N/N=C\c1oc(O)c2ccccc12 | 5.58
N/C(=N\OC(=O)c1ccc2ccccc2c1)c1ccncc1 | -38.4
O=C(OCC(=O)N1CCCC1=O)c1ncc(Cl)c(Cl)c1Cl | 0.304
CCc1nn(CC(=O)NCCCN2CCOCC2)c(=O)c2cc3sccc3n12 | 16.2
O=C(CN1CCOCC1)Nc1ccccc1 | 13.8
COc1ccc(CCN=C(N)NS(=O)(=O)c2cc(F)ccc2F)cc1 | -17.2
Cc1ccc(-c2csc(NC(=O)C3=NN(C4CCS(=O)(=O)C4)C(=O)CC3)n2)cc1 (stereo not shown) | -3.9
COc1ccc(CN2CCCC(C(=O)c3cccc(Cl)c3)C2)cc1 (stereo not shown) | -57.4
